The values that follow come from PubChem BioAssay AID1376 (SRMLSC, 2008).

The campaign covered roughly 220,000 compounds. About 530 (0.24%) were called active. Cut-off read from the data, not from the text of the source: active = inhibition above about 13%; inconclusive = no clear call, values can overlap the other calls; inactive = below that. Shown is part of a subset that was picked to be rich in actives. Results with a measured potency or affinity are listed apart.

For this experiment, the target named is Bifunctional protein GlmU (Mycobacterium tuberculosis (strain ATCC 25618 / H37Rv)) (UniProt P9WMN3). As to the kind of experiment: inhibition of mycobacterial GlmU enzyme – biochemical, glucosamine-1-phosphate acetyltransferase (AID 1376).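 Note: 0% = complete reaction with vehicle and 100% = reaction without substrate.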 As to conditions: M. tuberculosis GlmU acetyltransferase enzyme assay; stronger effect = higher value;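 tested at 30 µM in the primary screen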.
Chain of Bifunctional protein GlmU (Mycobacterium tuberculosis (strain ATCC 25618 / H37Rv)) (P9WMN3 whole entry, looked up): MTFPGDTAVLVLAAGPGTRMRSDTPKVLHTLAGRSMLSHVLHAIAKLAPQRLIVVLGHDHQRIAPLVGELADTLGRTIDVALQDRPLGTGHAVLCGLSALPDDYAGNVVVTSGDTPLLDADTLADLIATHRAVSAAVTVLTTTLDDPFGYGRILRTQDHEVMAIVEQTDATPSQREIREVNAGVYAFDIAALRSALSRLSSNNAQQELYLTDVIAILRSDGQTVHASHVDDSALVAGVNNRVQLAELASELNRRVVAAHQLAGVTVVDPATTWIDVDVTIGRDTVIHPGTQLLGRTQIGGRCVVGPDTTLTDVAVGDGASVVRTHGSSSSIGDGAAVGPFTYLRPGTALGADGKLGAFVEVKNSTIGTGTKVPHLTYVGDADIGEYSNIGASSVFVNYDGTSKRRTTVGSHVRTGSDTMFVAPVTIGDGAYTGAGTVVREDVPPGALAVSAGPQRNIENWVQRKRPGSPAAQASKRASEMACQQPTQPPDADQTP
A word on the inhibition: it is the drop in the measured response relative to a control, in per cent. With `O=C1OC(c2cccs2)=N/C1=C\c1ccc(-c2cccc(Cl)c2)o1`, the inhibition was 7.15% (inactive).
As for `Cc1ccccc1-n1c(C)cc(/C=C2/C(=N)N3C(c4ccccc4)=CSC3=NC2=O)c1C`, the figure is -1.94% (inactive); as for `CC(C)(C)S(=O)(=O)c1ccsc1C(=O)O`, 0.11% (inactive); as for `Cc1cccc(NC(=O)Cn2cnc3c(oc4ccccc43)c2=O)c1C`, 3.4% (inactive).
Consider `CN1C(=O)S/C(=C/c2cccn2-c2cccc(C(=O)O)c2)C1=O`, for which the inhibition is -3.46% (inactive).
For `COc1ccc(C(=O)Nc2ccc(N3CCCC3)cc2)cc1`, the inhibition was 13.4% (active).
For the molecule `Cc1nn(CC(=O)Nc2sc3c(c2C#N)CCC(C(C)(C)C)C3)c(C)c1[N+](=O)[O-]` (stereo unspecified), the inhibition was 14.3% (active).
In the case of `CCOc1ccc(/C=C2/SC(=O)NC2=S)cc1`, the inhibition is -3.11% (inactive).
As for `CC1(C)CC(=O)C(/C=N/c2ccccn2)=C(O)C1`, the figure is 0.36% (inactive); as for `CSc1ccccc1C(=O)C1CCCN(Cc2ccn[nH]2)C1` (stereo unspecified), 10.5% (inactive); as for `COc1ccc(C(=O)NC(=S)NC(C)C)cc1Br`, 4.89% (inactive).
As to `CCCSc1nc2c(c(=O)[nH]c(=O)n2C)n1CC(O)COc1ccccc1` (stereo unspecified), the inhibition was 14.1% (active).
Regarding `CCOC(=O)c1oc2nc(CC(C)C)c3c(c2c1N)CCCC3`, the inhibition was 2.38% (inactive).
Regarding `Cc1nc2c(c(=O)[nH]1)C(c1ccccc1Cl)c1c(c3ccccc3oc1=O)O2` (stereo unspecified), the inhibition was 2.13% (inactive).
With `COCCCNc1nc(SCc2ccccc2)nc2sc3c(c12)CCC3`, the inhibition was 12.8% (active).
In the case of `CC(=O)Nc1ccc(S(=O)(=O)Nc2ccc(=O)n(Cc3ccc(Cl)c(Cl)c3)c2)cc1`, the inhibition was -3.3% (inactive).
For the molecule `O=C(/C=C/c1ccco1)Nc1cc(Cl)ccc1C(=O)O`, the inhibition is 13% (active).
Regarding `CCc1ccc(NS(=O)(=O)c2ccc3[nH]cc(C(=O)N(C)Cc4ccco4)c(=O)c3c2)cc1`, the inhibition is 1.75% (inactive).
`Cc1cc(C)c2c(=O)n(CC(=O)Nc3ccc(Br)c(C)c3)sc2n1`: the inhibition was -1.95% (inactive).
With `Cc1ccc(NC(=O)CN2C(=O)N/C(=C/c3cc(C)n(-c4cccc(C(=O)O)c4)c3C)C2=O)cc1`, the inhibition was 14.9% (active).
With `Nc1ccc(Cc2ccc(N)c(O)c2)cc1O`, the inhibition is 13.4% (active).
Turning to `O=C(Nc1cccc(Cl)c1)Nc1ccccc1C(=O)O`, the inhibition was 2.52% (inactive).
Take `COc1cc(NC(=O)c2cc3nc(-c4ccccc4)cc(-c4ccccc4)n3n2)cc(OC)c1OC`: the inhibition was -2.98% (inactive).
On to `CC(=O)NC(CCS(C)(=O)=O)C(=O)Nc1ccccc1` (stereo unspecified), for which the inhibition was 2.39% (inactive).
Take `Cc1c(Br)c(O)c(Br)c2sc(=O)oc12`: the inhibition is 14.6% (active).
For the molecule `Cc1ccccc1NC(=O)Nc1cc(-c2ccccc2)nn1C`, the inhibition was -3.02% (inactive).
Consider `CC(=O)Nc1cccc(Oc2ccc([N+](=O)[O-])cc2Cl)c1`, for which the inhibition is 2.81% (inactive).
On to `Cc1nc(S/C(=C/c2ccc(-c3ccc(Cl)cc3)o2)C(=O)O)n[nH]1`, for which the inhibition is -0.27% (inactive).
Take `COc1ccc(-c2ccc(OC)c([C@H]3[C@H]4C=CC[C@@H](C)[C@@H]4C(=O)N3Cc3ccccc3)c2)cc1C`: the inhibition is 1.44% (inactive).
Take `CCOc1ccc(NC(=S)N2CCc3cc(OC)c(OC)cc3C2COc2ccc3c(C)cc(=O)oc3c2)cc1` (stereo unspecified): the inhibition was 1.27% (inactive).
For the molecule `O=C(NNC(=S)NC(=O)c1cccnc1)c1ccccc1`, the inhibition was -2.11% (inactive).
In the case of `CN1CCN(C(=O)C2=C[C@@H](C3CCCCC3)C[C@@H](OCc3ccc(CO)cc3)O2)CC1`, the inhibition is 0.67% (inactive).
Take `COc1cc2c(cc1NS(=O)(=O)N1CCCCC1)oc1ccccc12`: the inhibition is 14.6% (active).
As for `CC1CCc2c(sc3ncn(Cc4ccc(C(=O)O)cc4)c(=O)c23)C1` (stereo unspecified), the figure is -5.17% (inactive); as for `COc1ccc(C(=O)Nc2cccc(OC)c2)cc1`, 6.57% (inactive); as for `CCOc1c(C#N)c(C#N)c2nc(C)cc(C)n12`, -3.28% (inactive).
Take `Cc1cccc(N=C2NC(=O)/C(=C/C=C/c3ccco3)S2)c1C`: the inhibition was -4.23% (inactive).
Regarding `O=C(CCc1nc2ccccc2[nH]c1=O)OCc1ccc(S(=O)(=O)N2CCOCC2)cc1`, the inhibition is 1.61% (inactive).
Turning to `CC(C)(C)P(=O)(N1CCOCC1)N1CCOCC1`, the inhibition was -0.04% (inactive).
For `CCCOC(=O)C1C2C=CC(C3CC23)C1C(=O)OCC(=O)c1ccccc1` (stereo unspecified), the inhibition was 2.44% (inactive).
Take `COC(C[C@H]1O[C@@H]1C(=O)[C@H](C)OCc1ccccc1)OC`: the inhibition was 5.93% (inactive).
`CCC1(C)Cc2c(C#N)c(N)n(-c3ccccc3)c(=O)c2CO1` (stereo unspecified): the inhibition was 13.3% (active).
`Cc1ccc(NC(=O)CN2C(=O)S/C(=C\c3cc(C)n(-c4cccc(C(=O)O)c4)c3C)C2=O)cc1`: the inhibition is 0.24% (inactive).
For `O=C(CCn1c(=O)[nH]c2ccccc2c1=O)N1CC=C(c2ccccc2)CC1` the value was 1.07% (inactive); for `CCc1ccc(C(=O)CN2CCSC2=N)cc1`, -4.03% (inactive).
As for `Cn1c(SCC(=O)N/N=C/C=C/c2ccco2)nc2ccccc21`, the figure is 13% (active); as for `COC(=O)c1n[nH]nc1-c1ccccc1`, 2.77% (inactive); as for `Cc1ccc(Sc2cc(NCCCO)c([N+](=O)[O-])c3nonc23)cc1`, -0.69% (inactive).
As to `O=C(COc1cccnc1[N+](=O)[O-])Nc1ccc2c(c1)OC(F)(F)O2`, the inhibition is 3.24% (inactive).
`CCn1c(CSc2nc3ccccc3s2)nnc1SCC(=O)c1ccc(O)cc1O`: the inhibition is 13% (active).
For `O=C(O)c1cccc(Cn2c(Cl)c(/C=N/NC(=O)c3ccccc3)sc2=O)c1` the value was 1.79% (inactive); for `CC(=O)Nc1ccc(NC(=O)CCCSc2nc3ccccc3[nH]2)cc1`, -7.79% (inactive); for `CCOC(=O)Cn1c(-c2ccccc2)ccc(C#N)c1=O`, -5.69% (inactive).
For `CC(C)(Cc1ccc(O)cc1)NC(=O)CC(=O)N/N=C/c1ccc([N+](=O)[O-])cc1`, the inhibition is -2.21% (inactive).
As to `Cc1ccc(C(=O)NC(C)CCc2ccccc2)cc1[N+](=O)[O-]` (stereo unspecified), the inhibition is 3.64% (inactive).
As for `COc1ccc(NC(=O)CNc2cccc(C#N)c2)cc1Cl`, the figure is 0.65% (inactive); as for `Cc1cccc(Sc2c([N+](=O)[O-])ncn2C)c1`, 4.72% (inactive).
With `O=S(=O)(c1ccccc1)c1cc(O)ccc1O`, the inhibition was 12.9% (active).
In the case of `N#C/C(=C\c1ccc[nH]1)C(=O)NCC1CCCO1` (stereo unspecified), the inhibition is 2.87% (inactive).
Turning to `CC(C)N1CCC(N2CCN(Cc3ccc4nsnc4c3)CC2CCO)CC1` (stereo unspecified), the inhibition is -6.91% (inactive).
Regarding `CSc1nc2ncc(C#N)cn2n1`, the inhibition was -5.13% (inactive).
